The nature of experiment [1]: inhibitors of TNFa-induced NFkB p65 translocation, primary screen, imaging, HUVEC, MLSMR starter and 10KST1 sets (AID 438).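 Further: compound added about 3h40 before a 20 min TNFalpha stimulation.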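 On inhibition: signal is the nuclear over cytoplasmic p65 intensity ratio per well.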 Particulars: HUVEC TNFa-induced p65 nuclear translocation; cell count: measured here: nuclei count (cytotoxicity indicator), at 2.08 µM; inhibition: at 2 µM, stronger effect = higher value, 0% TNFa-plus-vehicle, 100% no-TNFa wells.
Experiment [2] can be described thus: inhibitors of mutant huntingtin aggregation, primary screen, imaging, exon1htt(103Q)mCFP cells, high-content imaging (AID 483;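 active means visual image review flags a hit and inhibition of aggregation exceeds 20%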;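 further: compound exposure lasted 3 days before fixation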;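 on nuclei count: percent of the per-plate median nuclei count of sample wells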). Particulars: exon1htt(103Q)mCFP cell line, aggregate imaging, at 2 µM; inhibition of aggregation: stronger effect = higher value; nuclei count: measured here: cell count, toxicity.
A short description of experiment [3]: inhibitors of E-selectin induction by TNFa, primary screen, imaging, HUVEC, immunofluorescence, MLSMR starter and 10KST1 sets (AID 487;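 active means visually confirmed hit in the image check and inhibition above 20%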;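 on inhibition: signal is fraction of cell area covered by stained E-selectin grains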;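 on nuclei count: 100% = median nuclei count of all wells on the same plate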). Particulars: HUVEC TNFalpha-induced E-selectin immunofluorescence imaging, at 2 µM; inhibition: stronger effect = higher value; nuclei count: measured here: cell number, toxicity.
Experiment [4] concerns the target Voltage-gated potassium channel subunit beta-2 (Rattus norvegicus) (UniProt P62483). The experiment in a line: KvBeta enzyme negative modulators, primary screen, biochemical, NADPH fluorescence (AID 622;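 active means fluorescence slope higher than the sample average by over 3 SD, cut at about -0.22 in these data, passing the limit was not always enough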;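 further: slope of raw intensity against log time taken from 70 to 1610 s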). Particulars: recombinant KvBeta, 4-cyanobenzaldehyde reduction, at 10 µM, stronger effect = higher value.
For experiment [5] the target is unchanged. In words: KvBeta positive modulators, primary screen, biochemical, NADPH fluorescence (AID 623;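 active means NADPH fluorescence slope more negative than the mean of all samples by about 3 SD, 99.7% confidence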;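 further: fluorescence intensity change per second fitted from 20 to 320 s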). Particulars: Recombinant KvBeta, NADPH fluorescence decrease slope, 10 min; at 10 µM; stronger effect = lower value.
The target in experiment [6] is Alpha-2C adrenergic receptor (Homo sapiens) (UniProt P18825). The experiment in a line: modulators of alpha2C/GIRK thallium flux, primary screen, cell-based, HEK293 alpha2C/GIRK1/2 (AID 624;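 active means fluorescence slope after compound addition differing from the mean of all screened samples at 99.7% confidence, in either direction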;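 further: slope of fluorescence ratio to pre-addition baseline per second over 15 to 24 s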). Particulars: thallium flux BTC fluorescence, at 10 µM, actives lie on both sides.
Sequence of Alpha-2C adrenergic receptor (Homo sapiens) (P18825 whole entry, looked up): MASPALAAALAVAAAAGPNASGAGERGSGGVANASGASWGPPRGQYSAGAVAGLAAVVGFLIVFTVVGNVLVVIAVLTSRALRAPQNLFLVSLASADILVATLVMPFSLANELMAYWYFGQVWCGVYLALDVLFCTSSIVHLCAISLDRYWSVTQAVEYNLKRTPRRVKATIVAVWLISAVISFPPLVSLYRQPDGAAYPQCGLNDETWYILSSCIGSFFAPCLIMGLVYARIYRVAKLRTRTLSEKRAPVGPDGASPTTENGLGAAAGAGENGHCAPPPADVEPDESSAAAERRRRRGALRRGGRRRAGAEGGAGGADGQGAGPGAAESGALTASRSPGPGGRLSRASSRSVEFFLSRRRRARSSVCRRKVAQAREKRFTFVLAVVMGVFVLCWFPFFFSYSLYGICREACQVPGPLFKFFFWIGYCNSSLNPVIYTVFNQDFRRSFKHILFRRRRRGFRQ
Experiment [7] in a line: inhibitors of Sendai virus-induced IRF3 signaling, primary screen, TLR/RLR signaling modifier project, cell-based, Sendai virus stimulus, luciferase, 10K MLSCN set (AID 602276;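 active means inhibition at or above 50% at 10 µM; inactive means inhibition below 50%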;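 further: firefly luciferase from ISG56 promoter only with Renilla not read in this screen; 0% = Sendai virus plus DMSO and 100% = medium plus DMSO without virus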). Particulars: HEK293 RL24 IRF3 luciferase reporter, at 10 µM, stronger effect = higher value.
Experiment [8] in a line: inhibitors of poly I:C-induced TLR3 signaling, primary screen, cell-based, poly I:C stimulus, luciferase, 10K MLSCN set (AID 602277;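 active means inhibition of the reporter signal at or above 50%; inactive means inhibition below 50%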). Particulars: HEK293-TLR3 RL24 IRF3 luciferase reporter, at 10 µM, stronger effect = higher value.

Activity calls are given as the source filed them.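 How the source made its calls, unless noted: active means inhibition above 20% together with a positive visual image hit; inconclusive means visual image hit but inhibition not above 20%; inactive means no visual image hit.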

Sequence of Voltage-gated potassium channel subunit beta-2 (Rattus norvegicus) (P62483 whole entry, looked up): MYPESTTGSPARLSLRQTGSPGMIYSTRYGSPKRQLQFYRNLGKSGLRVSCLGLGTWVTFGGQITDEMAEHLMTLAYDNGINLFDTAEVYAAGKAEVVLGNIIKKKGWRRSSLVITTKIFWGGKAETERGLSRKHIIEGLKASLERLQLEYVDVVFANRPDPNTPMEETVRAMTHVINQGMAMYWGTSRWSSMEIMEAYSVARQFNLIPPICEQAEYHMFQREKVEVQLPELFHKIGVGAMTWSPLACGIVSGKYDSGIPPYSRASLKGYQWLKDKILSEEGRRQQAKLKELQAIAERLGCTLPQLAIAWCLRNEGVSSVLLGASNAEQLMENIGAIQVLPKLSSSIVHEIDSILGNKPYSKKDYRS

As usually defined, the inhibition is the relative decrease from the control value, in per cent. In the case of `COc1cccc(-c2nnc(SCC(=O)N3CCCc4ccccc43)o2)c1`, in experiment [1], the cell count turned out to be 642. Also, the inhibition in experiment [1] is 3.6% (inactive); in experiment [3], -56.4% (inactive); in experiment [7], 5.85% (inactive); in experiment [8], 26.1% (inactive). For the same molecule, the inhibition of aggregation in experiment [2] is -6.3% (inactive). The nuclei count in experiment [2] is 100%; in experiment [3], 109%. Also, the fluorescence slope in experiment [4] was -0.378 (inactive). The NADPH fluorescence slope in experiment [5] was -5e-05 (inactive). Also, the slope in experiment [6] is 0.00375 (inactive).

Turning to `COc1cc(OC)c(OC)cc1CN(C)CCc1ccccn1`, the cell count in experiment [1] amounted to 756. Besides, the inhibition in experiment [1] was -17% (inactive); in experiment [3], -114% (inactive); in experiment [7] it was 13.6% (inactive); in experiment [8] it was 37.3% (inactive). The inhibition of aggregation in experiment [2] was -20.8% (inactive). Further, the values for the nuclei count in experiment [2] and in experiment [3] were 115% and 109%, respectively. Further, the fluorescence slope in experiment [4] is -0.356 (inactive). The NADPH fluorescence slope in experiment [5] was -7.4e-05 (inactive). In addition, the slope in experiment [6] was 0.00545 (inactive).

Turning to `Cc1ccc2c(c1)c1c3n2CC(=C2C(=O)OC(C)(C)OC2=O)NC3CCC1` (centres undefined), the cell count in experiment [1] came out at 613. For the same molecule, the inhibition in experiment [1] is -10.5% (inactive); in experiment [3], -142% (inactive); in experiment [7], 16.6% (inactive); in experiment [8] it was 1.44% (inactive). The inhibition of aggregation in experiment [2] was -5.4% (inactive). Besides, the nuclei count was determined as 10.9% in experiment [2] and 139% in experiment [3]. Moreover, in experiment [4], the fluorescence slope was -0.589 (inactive). Also, the NADPH fluorescence slope in experiment [5] is -1.7e-05 (inactive). For the same molecule, in experiment [6], the slope is 0.00226 (inactive).

With `C=CCc1ccccc1OCC(O)CN1CCN(Cc2ccc3c(c2)OCO3)CC1` (centres undefined), the cell count in experiment [1] came to 321. The inhibition in experiment [1] was 4.5% (inactive); in experiment [3], -2% (inactive); in experiment [7], 10.6% (inactive); in experiment [8], 1.32% (inactive). The inhibition of aggregation in experiment [2] is -3.4% (inactive). Besides, the nuclei count stood at 91.2% in experiment [2] and 91.6% in experiment [3]. For the same molecule, in experiment [4], the fluorescence slope was -0.457 (inactive). Also, in experiment [5], the NADPH fluorescence slope was 1.5e-05 (inactive). The slope in experiment [6] was 0.0057 (inactive).

Consider `Cc1csc(NC(=O)CCS(=O)(=O)c2ccc(Br)cc2)n1`, for which the cell count in experiment [1] is 721. Further, the inhibition in experiment [1] is 0% (inactive); in experiment [3], 5.7% (inactive); in experiment [7], -20.4% (inactive); in experiment [8], -7.68% (inactive). In addition, the inhibition of aggregation in experiment [2] was -30.9% (inactive). In addition, the nuclei count in experiment [2] is 91.7%; in experiment [3], 115%. The fluorescence slope in experiment [4] is -0.609 (inactive). The NADPH fluorescence slope in experiment [5] is 1.8e-05 (inactive). Besides, the slope in experiment [6] is 0.00541 (inactive).

Consider `N#Cc1cnn(Cc2ccc(Cl)cc2)c1N`, for which the cell count in experiment [1] stood at 628. The inhibition in experiment [1] is 4.5% (inactive); in experiment [3], -28.9% (inactive); in experiment [7], 7.9% (inactive); in experiment [8], 25.7% (inactive). Besides, in experiment [2], the inhibition of aggregation was -3.8% (inactive). Further, the nuclei count in experiment [2] amounted to 110%; in experiment [3], 91.4%. In experiment [4], the fluorescence slope is -0.466 (inactive). Further, in experiment [5], the NADPH fluorescence slope was -5.6e-05 (inactive). The slope in experiment [6] was 0.00625 (inactive).

For `O=C(NC1CCCCC1)N(Cc1ccc(F)cc1)Cc1nc2ccccc2c(=O)[nH]1`, the cell count in experiment [1] was determined as 348. For the same molecule, the inhibition in experiment [1] is 1.1% (inactive); in experiment [3], -71.7% (inactive); in experiment [7] it was 21% (inactive); in experiment [8], 29% (inactive). For the same molecule, the inhibition of aggregation in experiment [2] was -22.3% (inactive). For the same molecule, the nuclei count is 96.5% in experiment [2] and 99% in experiment [3]. Further, the fluorescence slope in experiment [4] was -0.333 (inactive). For the same molecule, the NADPH fluorescence slope in experiment [5] is 3.6e-06 (inactive). In experiment [6], the slope was 0.0032 (inactive).

`CN1C(=S)SC(C)(NO)C1(C)C` (centres undefined): the cell count in experiment [1] was found to be 446. Besides, the inhibition in experiment [1] is 6.5% (inactive); in experiment [3], 2.9% (inactive); in experiment [7] it was 15.4% (inactive); in experiment [8] it was 16% (inactive). In addition, the inhibition of aggregation in experiment [2] was 7.3% (inactive). The nuclei count in experiment [2] was determined as 78.4%; in experiment [3] it was 107%. In experiment [4], the fluorescence slope is -0.479 (inactive). The NADPH fluorescence slope in experiment [5] is -0.000139 (active). In experiment [6], the slope was 0.00444 (inactive).

Take `COc1ccc(S(=O)(=O)Cc2ccc(C(=O)N3CCOCC3)o2)cc1`: the cell count in experiment [1] worked out at 551. The inhibition is -0.2% (inactive) in experiment [1], -79.8% (inactive) in experiment [3], 8.1% (inactive) in experiment [7] and 19.3% (inactive) in experiment [8]. Also, the inhibition of aggregation in experiment [2] was -10.7% (inactive). Further, the nuclei count stood at 93% in experiment [2] and 105% in experiment [3]. Also, in experiment [4], the fluorescence slope is -0.615 (inactive). The NADPH fluorescence slope in experiment [5] was -2.5e-05 (inactive). In addition, in experiment [6], the slope is 0.0067 (inactive).

As to `CC1(C)CC(=O)C(C=NCc2ccc3c(c2)OCO3)=C(O)C1`, the cell count in experiment [1] turned out to be 665. Further, the inhibition was -29.5% (inactive) in experiment [1], -10.4% (inactive) in experiment [3], 13.9% (inactive) in experiment [7] and 19.8% (inactive) in experiment [8]. Besides, the inhibition of aggregation in experiment [2] was 2.3% (inactive). The nuclei count in experiment [2] came out at 104%; in experiment [3] it was 93.7%. For the same molecule, the fluorescence slope in experiment [4] was -0.459 (inactive). For the same molecule, the NADPH fluorescence slope in experiment [5] is 3.1e-05 (inactive). Further, the slope in experiment [6] was 0.00553 (inactive).

As for `O=C(CC1(O)C(=O)Nc2ccccc21)c1ccc2c(c1)OCO2` (centres undefined), in experiment [1], the cell count worked out at 484. Further, the inhibition in experiment [1] is 4.5% (inactive); in experiment [3] it was -22.5% (inactive); in experiment [7], 10.1% (inactive); in experiment [8], 35.2% (inactive). For the same molecule, in experiment [2], the inhibition of aggregation was -8.1% (inactive). Also, the nuclei count stood at 102% in experiment [2] and 110% in experiment [3]. For the same molecule, in experiment [4], the fluorescence slope was -0.384 (inactive). For the same molecule, the NADPH fluorescence slope in experiment [5] is 2.8e-06 (inactive). Moreover, the slope in experiment [6] is 0.00339 (inactive).

In the case of `COc1cc2c(cc1OC)C(c1ccccc1O)N(C1CC(=O)N(c3ccccc3)C1=O)CC2` (centres undefined), the cell count in experiment [1] turned out to be 409. Also, the inhibition is -0.5% (inactive) in experiment [1], -27.1% (inactive) in experiment [3], 15.9% (inactive) in experiment [7] and 28.7% (inactive) in experiment [8]. For the same molecule, in experiment [2], the inhibition of aggregation is -10.4% (inactive). The nuclei count in experiment [2] worked out at 105%; in experiment [3] it was 123%. Moreover, the fluorescence slope in experiment [4] is -0.411 (inactive). Moreover, the NADPH fluorescence slope in experiment [5] was -8.8e-05 (inactive). Further, in experiment [6], the slope is 0.00648 (inactive).

Turning to `COC(=O)c1ccccc1S(=O)(=O)N(CCCO)Cc1cc2c(C)ccc(C)c2[nH]c1=O`, the cell count in experiment [1] turned out to be 688. For the same molecule, the inhibition in experiment [1] is -5.1% (inactive); in experiment [3], -55.4% (inactive); in experiment [7], 2.69% (inactive); in experiment [8], 27.6% (inactive). The inhibition of aggregation in experiment [2] was -9% (inactive). The nuclei count was determined as 108% in experiment [2] and 120% in experiment [3]. Further, in experiment [4], the fluorescence slope is -0.501 (inactive). Further, the NADPH fluorescence slope in experiment [5] is 6.1e-06 (inactive). The slope in experiment [6] was 0.00564 (inactive).

In the case of `Cc1ccc(S(=O)(=O)CC2CSc3nnc(C)c(=O)n32)cc1` (centres undefined), in experiment [1], the cell count amounted to 432. The inhibition is -3.3% (inactive) in experiment [1], -36.1% (inactive) in experiment [3], 12.3% (inactive) in experiment [7] and 31.9% (inactive) in experiment [8]. Besides, in experiment [2], the inhibition of aggregation is 3.8% (inactive). For the same molecule, the nuclei count in experiment [2] was determined as 91.3%; in experiment [3] it was 173%. In addition, the fluorescence slope in experiment [4] was -0.38 (inactive). In experiment [5], the NADPH fluorescence slope was -5.3e-05 (inactive). Further, the slope in experiment [6] was 0.00213 (inactive).

Values taken from PubChem BioAssay.
